Measured values reported in publication PMC7826789 (International Journal of Molecular Sciences, 2021).

Assays:
Conditions in all cases: Compound Concentration (nM):1000
EPHB2 = test system: EPHB2
EPHB3 = test system: EPHB3
EPHB4 = test system: EPHB4
EPHB6 = test system: EPHB6
ERBB2 = test system: ERBB2
ERBB3 = test system: ERBB3
ERBB4 = test system: ERBB4
ERK1 = test system: T1, ERK1
T1 construct: gene MAPK3

ERK2 = test system: T2, ERK2
T2 construct: gene MAPK1

ERK3 = test system: T3, ERK3
T3 construct: gene MAPK6
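Note: KINOMEscan scanMAX binding as percent activity remaining versus control; lower means stronger binding.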

SMILES	Percent Control (EPHB2) [%]	Percent Control (EPHB3) [%]	Percent Control (EPHB4) [%]	Percent Control (EPHB6) [%]	Percent Control (ERBB2) [%]	Percent Control (ERBB3) [%]	Percent Control (ERBB4) [%]	Percent Control (ERK1) [%]	Percent Control (ERK2) [%]	Percent Control (ERK3) [%]
O=C1Nc2ccc(C(=O)c3ccco3)cc2C1=Cc1cc(Cl)c(O)c(Cl)c1 [GW406108X]	100	89	98	63	83	87	100	100	94	94
NS(=O)(=O)c1ccc(N/N=C2\C(=O)Nc3ccc(C(=O)NCc4ccncc4)cc32)cc1 [GW300657X]	93	98	100	16	80	53	93	100	88	87
O=C(Nc1n[nH]c2nc(-c3ccc(O)cc3)c(Br)cc12)C1CC1 [SB-725317]	100	100	100	57	80	32	100	100	100	100
COc1ccc(COc2ccc(Cc3cnc(N)nc3N)cc2OC)cc1 [GW632580X]	81	73	92	100	94	85	100	95	92	87
COc1ccc2[nH]c3c4[nH]c5ccc(OC)cc5c4c4c(c3c2c1)C(=O)NC4=O [GW296115X]	84	85	84	7.3	100	85	59	85	76	84
NS(=O)(=O)c1ccc(N/N=C2\C(=O)Nc3ccc(-c4cnco4)cc32)cc1 [GW276655]	100	86	84	58	91	76	66	75	77	87
Cl.O=S1CCN(Cc2ccc(-c3ccc4ncnc(Nc5ccc(OCc6ccccc6)c(F)c5)c4c3)o2)CC1 [GW576924A]	100	100	100	100	0	58	22	100	100	100
CC1=C(C(=O)Nc2ccc3[nH]ncc3c2)C(c2ccc3ccccc3c2)CC(=O)N1 (centres unmarked) [GSK270822A]	86	89	84	86	83	100	100	66	79	100
COc1cc(C=NNc2ncnc3c2cnn3-c2ccccc2)ccc1O [GW513184X]	93	100	100	3.9	81	66	100	100	82	15
NS(=O)(=O)c1ccc(N/N=C2\C(=O)Nc3ccc(Cl)cc32)cc1 [GW280670X]	100	100	100	82	81	72	100	100	100	100
COc1cccc(-c2c[nH]c3c(N/N=C/c4ccncc4)ncnc23)c1 [GW814408X]	100	100	100	2.7	63	13	88	100	100	19
Cl.O=C(O[C@H]1CN[C@H](C#Cc2cc3ncnc(Nc4ccc5c(cnn5Cc5ccccc5)c4)c3s2)C1)N1CCOCC1 [GSK200398A]	100	100	96	100	0	10	0	100	100	100
CN(C)c1cc2c(Nc3ccc4c(cnn4Cc4ccccc4)c3)ncnc2cn1 [GW282974X]	100	75	85	24	0		24	100	37	
COc1ccc2c(-c3ccnc(Nc4cccc(OC(F)(F)F)c4)n3)cnn2n1 [GW810372X]	100	100	100	83	100	65	100	100	100	100
CC(C)COC(=O)c1ccc2c(c1)/C(=C/Nc1ccc(S(N)(=O)=O)cc1)C(=O)N2 [GW416981X]	100	100	100	100	26	81	50	100	100	100
CN1CCN(C(=O)c2ccc(NC(=O)Nc3ccc(N(C)c4ccnc(Nc5ccc(CS(C)(=O)=O)cc5)n4)cc3)cc2)CC1.Cl [GW830263A]	76	100	85	4.3	100	85	77	100	100	100
Cl.O=C(Nc1ccc(Oc2ccc3[nH]c(NC(=O)c4ccccc4)nc3c2)cc1)Nc1cc(C(F)(F)F)ccc1F [GW709042A]	76	90	84	28	92	70	100	100	100	84
COc1ccccc1-c1cc(/C=C2\C(=O)Nc3ncc(Br)cc32)cc(Br)c1O [GW442130X]	100	100	100	42	100	95	100	87	100	100
CC1=C(C(=O)Nc2ccc3[nH]ncc3c2)C(c2ccc(Cl)c(Cl)c2)CC(=O)N1 (centres unmarked) [GSK299115A]	100	98	94	99	92	100	36	72	76	77
CCc1ccc(Oc2nccc(-c3c(-c4ccc(F)cc4)ncn3C3CCNCC3)n2)cc1 [SB-242719]	95	94	98	76	20	78	99	92	100	100

SMILES	Percent Control (EPHB2) [%]	Percent Control (EPHB3) [%]	Percent Control (EPHB4) [%]	Percent Control (EPHB6) [%]	Percent Control (ERBB2) [%]	Percent Control (ERBB3) [%]	Percent Control (ERBB4) [%]	Percent Control (ERK1) [%]	Percent Control (ERK2) [%]	Percent Control (ERK3) [%]
CCn1c(-c2nonc2N)nc2c(C#CC(C)(C)O)nc(OCCNC)cc21.Cl [GSK949675]	94	100	100	90	57	79	100	93	90	100
COc1ccc2cc(-c3c(-c4ccncc4)nc(-c4ccc(S(C)(=O)=O)cc4C)n3C)ccc2c1 [SB-633825]	91	80	73	74	12	84	22	91	95	42
COc1cc2ncn(-c3cc(O[C@H](C)c4ccccc4Cl)c(C(N)=O)s3)c2cc1OC [GSK237701A]	90	92	85	16	100	89	63	100	100	82
C/C(Nc1ccc(S(N)(=O)=O)cc1)=C1/C(=O)Nc2ccccc21 [GW335962X]	100	89	86	93	100	74	100	91	100	93
COc1cc2ncnc(Nc3ccc4c(cnn4Cc4ccccc4)c3)c2cc1OC.Cl [GW282449A]	100	100	100	12	0	0	0	100	100	100
COc1cc(/C=N/Nc2ncnc3[nH]ncc23)ccc1O [GW578748X]	100	100	100	1.6	57	64	100	100	100	57
COc1cc(C)c(N(C)C(=O)CN(C)C)cc1Nc1nc(Nc2cccc(F)c2C(N)=O)c2cc[nH]c2n1 [GSK2219385]	100	93	100	74	94	57	86	65	100	90
NS(=O)(=O)c1ccc(Nc2ncc(-c3ccccc3)o2)cc1 [GW572399X]	100	94	100	35	70	74	100	100	100	100
Cl.O=C(Nc1ccc(Oc2ccc3[nH]c(NC(=O)c4ccco4)nc3c2)cc1)Nc1cc(C(F)(F)F)ccc1F [GW683134A]	31	99	87	3.2	79	77	100	100	100	90
CCS(=O)(=O)c1ccc(OC)c(Nc2ncc(-c3cccc(F)c3)o2)c1 [GW621970X]	100	100	99	1.6	88	53	100	100	100	100
COc1cccc(-n2ncc3c(N/N=C/c4ccncc4)ncnc32)c1 [GW784752X]	100	100	100	100	68	4.9	83	100	100	41
Cc1cc(O)cc(C)c1/C=C/c1cncc(C(N)=O)c1 [GW435821X]	100	100	100	6.6	61	43	100	100	100	100
COC(=O)Nc1nc2ccc(Oc3ccc(NC(=O)Nc4cc(C(F)(F)F)ccc4F)cc3)cc2s1.Cl [GW693917A]	34	81	59	9.4	100	45	100	100	100	66
Nc1ncnc2occ(-c3ccc(NC(=O)Nc4cc(C(F)(F)F)ccc4F)cc3)c12 [GW770249X]	11	31	36	0.5	67	91	100	100	100	100
CN(C)CCNC(=O)Nc1ccc(N(C)c2ccnc(Nc3ccc(CS(C)(=O)=O)cc3)n2)cc1.Cl [GW830900A]	100	100	100	28	100	93	81	100	85	94
COc1cc(N2CCN(C(C)C)CC2)ccc1Nc1nc(Nc2ccc(F)cc2C(=O)NC[C@@H](O)CO)c2cc[nH]c2n1 [GSK1392956A]	100	69	81	93	85	50	73	100	99	66
Cl.c1ccc(Cc2nc3ccc(Nc4ncnc5ccccc45)cc3[nH]2)cc1 [GR269666A]	100	100	100	81	0	20	1.8	100	100	100
C[C@@H](Oc1cc(-n2cnc3ccc(OC4CCN(C)CC4)cc32)sc1C(N)=O)c1ccccc1Cl [GSK579289A]	77	95	100	75	79	85	90	59	100	97
NS(=O)(=O)c1ccc(N/N=C2\C(=O)Nc3ccc(C(=O)NCCc4c[nH]cn4)cc32)cc1 [GW300660X]	100	100	100	37	57	86	100	100	100	100
CCS(=O)(=O)c1ccc(OC)c(Nc2ncc(-c3cccc(OC)c3)o2)c1 [GW580509X]	100	100	100	3.3	77	54	100	100	100	100
